Among the data in PubChem BioAssay are inhibition values, retold here.

Activity calls are given as the source filed them. How the calls were made is not given here.

Pantothenate synthetase (Mycobacterium tuberculosis (strain ATCC 25618 / H37Rv)), sequence (P9WIL5 whole entry, looked up): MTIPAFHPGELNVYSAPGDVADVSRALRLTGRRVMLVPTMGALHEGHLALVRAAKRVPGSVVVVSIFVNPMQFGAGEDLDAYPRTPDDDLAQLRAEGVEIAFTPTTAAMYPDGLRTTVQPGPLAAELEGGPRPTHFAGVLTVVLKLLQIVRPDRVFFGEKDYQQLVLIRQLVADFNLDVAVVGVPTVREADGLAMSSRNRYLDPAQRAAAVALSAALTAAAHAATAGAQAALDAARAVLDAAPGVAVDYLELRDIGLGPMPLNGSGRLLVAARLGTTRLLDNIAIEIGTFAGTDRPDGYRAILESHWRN

The assay has as its target Pantothenate synthetase (Mycobacterium tuberculosis (strain ATCC 25618 / H37Rv)) (UniProt P9WIL5). Nature of the assay: Coupled enzyme confirmation of inhibitors against recombinant Mtb PanC (AID 375).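 Further: 0% = full reaction with vehicle and 100% = no enzyme background.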 The settings on record: coupled enzyme assay; at 10 µM, active compounds read high.
On to `Cc1ccc(S(=O)(=O)Cc2ccc(C(=O)N3CCN(Cc4ccccc4)CC3)o2)cc1`, for which the inhibition was 3% (inactive).
Regarding `Nc1nc(-c2ccc(Cl)cc2)cc(C(F)(F)F)n1`, the inhibition was 0% (inactive).
As for `Cc1ccc2[nH]c(=O)c(-c3noc(-c4ccncc4)n3)cc2c1`, the figure is 2% (inactive).
As for `O=C1C(C=NCCCn2ccnc2)=C(O)c2ccccc21`, the figure is 8% (inactive); as for `CCOc1ccccc1Nc1nc2ccccc2[nH]1`, 1% (inactive).
As for `O=C(O)CCN1C(=O)c2ccccc2C1=O`, the figure is 6% (inactive).
On to `COc1ccccc1C(=O)Nc1nc2ccc(S(C)(=O)=O)cc2s1`, for which the inhibition was 0% (inactive).
As for `Cc1c(C#N)c(N)c(C(=O)c2ccccc2)n1Cc1ccccc1`, the figure is 0% (inactive); as for `CN1CCC(=C2c3ccccc3C=Cc3ccccc32)CC1`, 0% (inactive); as for `CC(C)=CCSc1nnc(CCNC(=O)OC(C)(C)C)o1`, 3% (inactive).
As for `COC(=O)C1(C(=O)OC)Sc2ccccc2C1=O`, the figure is 3% (inactive); as for `CC(=O)C1=C(C)NC(SCSc2ccccc2)=C(C#N)C1c1cccnc1` (stereo not given), 4% (inactive).
The value for `CC1(C)Oc2ccc3ccc(=O)oc3c2C(N2CCCCC2)C1O` (stereo not given) was 0% (inactive); that for `CCCc1nnc(NC(=O)CCC(=O)N2CCN(CCOc3ccc(C)cc3)CC2)s1` was 5% (inactive); that for `Cc1onc(-c2ccccc2)c1C(=O)N1CCCSC1=Nc1ccccc1` was 6% (inactive).
On to `COc1ccc(C)cc1NC(=O)c1nc2nc(C)cc(C)n2n1`, for which the inhibition was 7% (inactive).
As for `CC1(C)OC(=O)C(=CNc2ccccc2)C(=O)O1`, the figure is 4% (inactive); as for `CC(C)OC(=O)c1cc(NC(=O)C2C3CCC(O3)C2C(=O)O)cc(C(=O)OC(C)C)c1` (stereo not given), 0% (inactive); as for `CC1CCN(C(=O)CSc2nc3ccccc3[nH]2)CC1`, 0% (inactive).
Take `COCCOC(=O)c1cc(C(=O)c2cc(F)ccc2O)coc1=N`: the inhibition was 2% (inactive).
As for `CC12CCC(C(=O)N3CCN(C(=O)C45CCC(C)(C(=O)O4)C5(C)C)CC3)(OC1=O)C2(C)C`, the figure is 0% (inactive).
The value for `CCOc1ccc(NC(=O)CN2CCN(CC(=O)Nc3ccc(F)c(F)c3)CC2)cc1` was 0% (inactive).
The value for `CCC1(C)Cc2c(C#N)c(N)n(-c3ccccc3)c(=O)c2CO1` (stereo not given) was 0% (inactive).
In the case of `COc1cccc2cc(C(=O)N3CCN(C45CC6CC(CC(C6)C4)C5)CC3)c(=O)oc12`, the inhibition is 1% (inactive).
The value for `O=C(CN1CCN(Cc2ccc3c(c2)OCO3)CC1)Nc1ccc2c(c1)OCCO2` was 0% (inactive); that for `O=C(CN(Cc1ccco1)C(=O)CNS(=O)(=O)c1ccc(F)cc1)NCCc1ccccc1` was 3% (inactive).
As for `O=C(O)CCn1[nH]c(=O)ccc1=O`, the figure is 0% (inactive); as for `CCC(c1nnnn1C(C)(C)C)N1CCN(C2CCCC2)CC1` (stereo not given), 4% (inactive); as for `Cn1cccc1C(=O)NC(=O)CSc1nnc(C2CC2)n1-c1ccccc1`, 0% (inactive).
As for `COc1ccc(-c2nnc(SCC(=O)Nc3cc(C)on3)n2C)cc1OC`, the figure is 5% (inactive); as for `FC(F)(F)c1cc(-c2ccco2)nc(N2CCOCC2)n1`, 2% (inactive); as for `COCCn1nnnc1SCC(=O)N1CCCCC1`, 0% (inactive).
`Cc1cc(C)c2c(n1)nn1c(N3CCN(c4cccc(Cl)c4)CC3)cc(C)nc21`: the inhibition was 5% (inactive).
Regarding `O=C1CC(c2ccccc2)Cc2nc(N3CCc4ccccc43)ncc21` (stereo not given), the inhibition is 1% (inactive).
As for `O=S(=O)(Nc1ccc2c(c1)OCO2)c1ccc(Br)s1`, the inhibition was 0% (inactive).
As for `COc1ccc(-c2cc(O)cc(O)c2)cc1`, the figure is 0% (inactive).
As for `Cc1nnc(SCC(=O)NCc2ccccc2)s1`, the figure is 0% (inactive); as for `CCOC(=O)c1cccc(NC(=O)Cn2cnc3c2c(=O)n(C)c(=O)n3C)c1`, 4% (inactive); as for `CCS(=O)(=O)N1CCC(C(=O)NCc2cccs2)CC1`, 2% (inactive).
As for `O=C(c1ccc(CNc2c(N3CCCC3)c(=O)c2=O)cc1)N1CCc2ccccc2C1`, the figure is 1% (inactive).
